About 2,000 (36%) of roughly 5,500 compounds were called active. Inconclusive results (about 18%) are left out. No stated cut-off is given here; in the data, active means normalized growth mostly below about 0.91 (no sharp cut-off); inconclusive means no clear call, values can overlap the other calls; inactive means mostly above about 0.92. The list shows a part of the results.
Test: chemical genetic growth profiling, strain panel (AID 1159580);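 further: tested at 20 µM; growth read once vehicle control cultures reached saturation at 30 °C; 1 = growth at the plate median or of vehicle wells; lower values mean less growth of the strain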
Conditions: growth OD

Measured: normalized growth

COc1ccc(-c2cc(=O)c3c(O)cc(O[C@@H]4O[C@H](CO[C@H]5O[C@H](C)[C@@H](O)[C@H](O)[C@@H]5O)[C@@H](O)[C@H](O)[C@H]4O)cc3o2)cc1O
inactive: S. cerevisiae deletion strains, locus YKL009W, strain mrt4, active compounds read low 0.981 | S. cerevisiae deletion strains, locus YKL068W, active compounds read low 0.973 | S. cerevisiae deletion strains, locus YKL085W, strain MDH1 (second series), active compounds read low 0.991 | S. cerevisiae deletion strains, locus YKL085W, strain MDH1, active compounds read low 0.991 | S. cerevisiae deletion strains, locus YKL160W, strain elf1, active compounds read low 1 | S. cerevisiae deletion strains, locus YKL190W, strain CNB1, active compounds read low 0.994 | S. cerevisiae deletion strains, locus YKR001C, strain vps1, active compounds read low 1.02 | S. cerevisiae deletion strains, locus YKR026C, strain gcn3, active compounds read low 1.01 | S. cerevisiae deletion strains, locus YKR091W, strain srl3, active compounds read low 1.02 | S. cerevisiae deletion strains, locus YLL001W, strain dnm1, active compounds read low 1 | S. cerevisiae deletion strains, locus YLL026W, active compounds read low 1.01 | S. cerevisiae deletion strains, locus YLL041C, strain sdh2, active compounds read low 1.01 | S. cerevisiae deletion strains, locus YLR027C, strain aat2, active compounds read low 1.01 | S. cerevisiae deletion strains, locus YLR039C, strain RIC1, active compounds read low 0.954 | S. cerevisiae deletion strains, locus YLR058C, strain SHM2, active compounds read low 0.986 | S. cerevisiae deletion strains, locus YLR102C, strain apc9, active compounds read low 0.996 | S. cerevisiae deletion strains, locus YLR113W, strain HOG1, active compounds read low 1.03 | S. cerevisiae deletion strains, locus YLR221C, strain rsa3, active compounds read low 1.01 | S. cerevisiae deletion strains, locus YLR258W, strain gsy2, active compounds read low 1.03 | S. cerevisiae deletion strains, locus YLR262C, strain YPT6 (second series), active compounds read low 1.03 | S. cerevisiae deletion strains, locus YLR262C, strain YPT6, active compounds read low 0.949 | S. cerevisiae deletion strains, locus YLR268W, strain sec22, active compounds read low 1 | S. cerevisiae deletion strains, locus YLR320W, strain mms22, active compounds read low 1.03 | S. cerevisiae deletion strains, locus YLR330W, strain CHS5, active compounds read low 0.981 | S. cerevisiae deletion strains, locus YLR342W, strain FKS1 (second series), active compounds read low 1.01 | S. cerevisiae deletion strains, locus YLR342W, strain FKS1, active compounds read low 1.03 | S. cerevisiae deletion strains, locus YLR357W, strain rsc2, active compounds read low 1.03 | S. cerevisiae deletion strains, locus YLR370C, strain arc18, active compounds read low 1.01 | S. cerevisiae deletion strains, locus YLR371W, strain rom2, active compounds read low 0.999 | S. cerevisiae deletion strains, locus YLR384C, strain iki3, active compounds read low 1.03 | S. cerevisiae deletion strains, locus YLR418C, strain cdc73, active compounds read low 0.979 | S. cerevisiae deletion strains, locus YML016C, strain PPZ1, active compounds read low 0.994 | S. cerevisiae deletion strains, locus YML032C, strain rad52, active compounds read low 1.02 | S. cerevisiae deletion strains, locus YML120C, strain ndi1, active compounds read low 1.01 | S. cerevisiae deletion strains, locus YML124C, strain tub3, active compounds read low 1 | S. cerevisiae deletion strains, locus YMR058W, strain fet3, active compounds read low 1.01 | S. cerevisiae deletion strains, locus YMR078C, strain ctf18, active compounds read low 0.993 | S. cerevisiae deletion strains, locus YMR125W, strain sto1, active compounds read low 1.03 | S. cerevisiae deletion strains, locus YMR129W, active compounds read low 1 | S. cerevisiae deletion strains, locus YMR205C, strain PFK2, active compounds read low 1.03 | S. cerevisiae deletion strains, locus YMR223W, strain ubp8, active compounds read low 0.989 | S. cerevisiae deletion strains, locus YMR231W, strain pep5, active compounds read low 1.02 | S. cerevisiae deletion strains, locus YMR307W, strain GAS1, active compounds read low 1.07 | S. cerevisiae deletion strains, locus YNL067W, strain RPL9B, active compounds read low 1.04 | S. cerevisiae deletion strains, locus YNL071W, strain lat1, active compounds read low 1.03 | S. cerevisiae deletion strains, locus YNL128W, strain TEP1, active compounds read low 1.01 | S. cerevisiae deletion strains, locus YNL183C, strain NPR1, active compounds read low 0.989 | S. cerevisiae deletion strains, locus YNL209W, strain ssb2, active compounds read low 1.01 | S. cerevisiae deletion strains, locus YNL233W, strain BNI4, active compounds read low 1.01 | S. cerevisiae deletion strains, locus YNL248C, strain rpa49, active compounds read low 1 | S. cerevisiae deletion strains, locus YNL250W, strain rad50, active compounds read low 1 | S. cerevisiae deletion strains, locus YNL271C, strain bni1, active compounds read low 0.999 | S. cerevisiae deletion strains, locus YNL298W, strain CLA4, active compounds read low 0.985 | S. cerevisiae deletion strains, locus YNL307C, strain MCK1, active compounds read low 1 | S. cerevisiae deletion strains, locus YNL322C, strain KRE1 (second series), active compounds read low 1.02 | S. cerevisiae deletion strains, locus YNL322C, strain KRE1, active compounds read low 1 | S. cerevisiae deletion strains, locus YNR049C, strain mso1, active compounds read low 1.01 | S. cerevisiae deletion strains, locus YNR052C, strain pop2, active compounds read low 1 | S. cerevisiae deletion strains, locus YOL006C, strain TOP1, active compounds read low 1.08 | S. cerevisiae deletion strains, locus YOL012C, strain htz1 1.47 | S. cerevisiae deletion strains, locus YOL147C, strain pex11, active compounds read low 0.974 | S. cerevisiae deletion strains, locus YOR001W, strain rrp6, active compounds read low 1.03 | S. cerevisiae deletion strains, locus YOR061W, strain CKA2, active compounds read low 0.993 | S. cerevisiae deletion strains, locus YOR069W, strain VPS5, active compounds read low 0.987 | S. cerevisiae deletion strains, locus YOR070C, strain gyp1, active compounds read low 1.02 | S. cerevisiae deletion strains, locus YOR080W, strain dia2, active compounds read low 1.03 | S. cerevisiae deletion strains, locus YOR083W, strain WHI5, active compounds read low 0.992 | S. cerevisiae deletion strains, locus YOR106W, strain vam3, active compounds read low 0.983 | S. cerevisiae deletion strains, locus YOR136W, strain idh2, active compounds read low 1.01 | S. cerevisiae deletion strains, locus YOR144C, strain elg1, active compounds read low 1 | S. cerevisiae deletion strains, locus YOR184W, strain ser1, active compounds read low 1.01 | S. cerevisiae deletion strains, locus YOR231W, strain MKK1, active compounds read low 1 | S. cerevisiae deletion strains, locus YOR265W, strain rbl2, active compounds read low 1.02 | S. cerevisiae deletion strains, locus YOR270C, strain vph1, active compounds read low 0.983 | S. cerevisiae deletion strains, locus YOR290C, strain snf2, active compounds read low 1.02 | S. cerevisiae deletion strains, locus YOR316C, strain cot1, active compounds read low 0.997 | S. cerevisiae deletion strains, locus YPL051W, strain arl3, active compounds read low 1.01 | S. cerevisiae deletion strains, locus YPL055C, strain LGE1, active compounds read low 1.07 | S. cerevisiae deletion strains, locus YPL078C, strain atp4, active compounds read low 0.998 | S. cerevisiae deletion strains, locus YPL106C, strain sse1, active compounds read low 1.05 | S. cerevisiae deletion strains, locus YPL240C, strain hsp82, active compounds read low 1.03 | S. cerevisiae deletion strains, locus YPL241C, strain CIN2, active compounds read low 0.986 | S. cerevisiae deletion strains, locus YPL256C, strain CLN2, active compounds read low 0.987 | S. cerevisiae deletion strains, locus YPR119W, strain clb2, active compounds read low 1 | S. cerevisiae deletion strains, locus YPR141C, strain kar3, active compounds read low 0.972 | S. cerevisiae deletion strains, locus YPR163C, strain tif3, active compounds read low 0.992 | S. cerevisiae deletion strains, locus YPR167C, strain met16, active compounds read low 1.01 | S. cerevisiae deletion strains, strain wtn01, active compounds read low 0.997 | S. cerevisiae strains, strain wild type, active compounds read low 1

From PubChem BioAssay AID1159580 (chemical genetic matrix, 2015)
